Out of some 300,000 compounds screened, about 37,000 (12%) were called active. The sample as a whole holds a higher share of actives than the screen did. Values without a mark were called inactive. Rule as the data show it: active = max response mostly above about 13% (no sharp cut-off); inactive = mostly below about 14%.
Assay: Cycloheximide Counterscreen for Small Molecule Inhibitors of Shiga Toxin; also: read at 38.3 µM for the half of the compounds with a filed dose; 0% is about no effect
Settings: cell reporter, cycloheximide protein synthesis inhibition counterscreen; stronger effect = higher value

Which max response does the source give for CCn1c(C)cc(=O)cc1-c1ccc(Cl)cc1 here?
Its max response is -3.63%.

Which max response does the source give for O=C(NCc1ccncc1)C1CCCN(S(=O)(=O)c2ccc(Br)cc2)C1 (configuration not stated) here?
The max response was 1.08%.

With COc1ccc(C)cc1N(C(=O)Cn1nnc(-c2ccc(C)o2)n1)C(C(=O)NC1CCCC1)c1ccncc1 (configuration not stated) as the compound, how does the max response read?
Its max response is -6.77%.

Which max response does the source give for COCCNC(=O)COc1ccc(C)c(C)c1 here?
The max response was 9.18%.

Which max response does the source give for CCN(c1ccccc1)S(=O)(=O)c1cc2c(cc1C)n(C)c(=O)c(=O)n2C here?
The max response was 1.1%.

Which max response does the source give for CCC(=O)Nc1cccc(NC(=O)CSc2nnnn2C2CCCC2)c1 here?
Its max response is 3.23%.

With COC(=O)c1ccc(/C=N\n2c(C)nnc2C)cc1 as the compound, how does the max response read?
The max response was -2.39%.

For Cc1nnc(SCC(=O)Nc2cccc(N)c2)n1-c1ccccc1, which max response is on record?
Its max response is -3.71%.

For Cc1cc(NC(=O)Nc2ccc(Cl)cc2)n(-c2ccccc2)n1, which max response is on record?
Its max response is 1.95%.

Which max response does the source give for CN(Cc1cccnc1)C(=O)c1cc(COc2ccc3ncccc3c2)on1 here?
The max response was 7.18%.

Which max response does the source give for O=C(CC1C(=O)NCCN1Cc1ccc(-c2ccccc2)cc1)NCC1CCOCC1 (configuration not stated) here?
Its max response is -0.46%.

With CCCSc1nc2sc3c(c2c(=O)n1-c1ccc(OC)cc1)CCN(C)C3 as the compound, how does the max response read?
Its max response is 0.929%.

With O=C1OCCN1C(=O)[C@H]1[C@H](c2ccc(F)cc2)C(c2ccccc2)=NN1c1ccc(Br)cc1 as the compound, how does the max response read?
Its max response is 5.32%.

For CCOC(=O)C(C)n1cnc2c(nnn2-c2ccc(F)cc2)c1=O (configuration not stated), which max response is on record?
The max response was 8.68% (active).

With Cc1cccc(C(=O)OCC(=O)Nc2ccc(F)cc2)c1 as the compound, how does the max response read?
Its max response is 10% (active).

For O=C(Nc1nnc(C2=COCCO2)o1)c1ccc([N+](=O)[O-])s1, which max response is on record?
The max response was -2.32%.

Which max response does the source give for O=C(Nc1nnc(SCc2ccccc2Cl)s1)c1cccc([N+](=O)[O-])c1 here?
Its max response is -4.31%.

For COc1ccccc1OCc1nnc(SCC(N)=O)n1-c1ccccc1, which max response is on record?
The max response was 7.05%.

With Cc1cccc(N(CC(=O)N2CCOCC2)S(C)(=O)=O)c1 as the compound, how does the max response read?
Its max response is -1.89%.

Which max response does the source give for O=C(CN1CCC(O)(c2cccc(C(F)(F)F)c2)CC1)NCCc1ccccc1 here?
The max response was -0.807%.

With CC/C(=N\NC(=O)c1ccccc1Cl)c1ccc(Br)s1 as the compound, how does the max response read?
Its max response is -0.594%.

With CCc1ccc(NC(=O)C(C)OC(=O)/C=C/c2cccc([N+](=O)[O-])c2)cc1 (configuration not stated) as the compound, how does the max response read?
Its max response is 59.2% (active).

Which max response does the source give for Fc1ccc2nc(-c3ccccc3)nc(SCc3nnc(-c4ccccc4)o3)c2c1 here?
Its max response is -4.64%.

For Cc1cc2c(C)nc(N/N=C/c3ccccc3)nc2o1, which max response is on record?
The max response was 38% (active).

With O=C(CC(=O)N/N=C\c1cccc(Cl)c1Cl)NCc1ccccc1 as the compound, how does the max response read?
The max response was 8.71%.

For COc1ccc2cc(-c3[nH]ncc3CNCCn3nc(C)cc3C)ccc2c1, which max response is on record?
Its max response is 38.8% (active).

With CN(Cc1ccco1)S(=O)(=O)c1nnc(NC(=O)c2ccccc2)s1 as the compound, how does the max response read?
Its max response is 26%.

For COc1cc(C2NC(=O)NC(c3ccccc3)=C2C(C)=O)c(Br)cc1OCC(N)=O (configuration not stated), which max response is on record?
The max response was -1.35%.

For Clc1ccc(-c2cc(COc3ccccc3)no2)cc1Cl, which max response is on record?
Its max response is -2.19%.

With Cc1ccc(C2(C(F)(F)F)N=C3Sc4cc(C)cc(C)c4N3C(=O)N2)cc1 (configuration not stated) as the compound, how does the max response read?
Its max response is 18.6% (active).

For Cc1c(C(=O)N/N=C/c2ccccc2)[nH]c2c([N+](=O)[O-])cccc12, which max response is on record?
The max response was 1.12%.

Which max response does the source give for COc1ccc(OC(C)C(=O)NCCc2nc3ccccc3[nH]2)cc1 (configuration not stated) here?
The max response was -2.98%.

With CCOC(=O)CSc1nc(C)c(Oc2ccc(Cl)cc2Cl)c(=O)[nH]1 as the compound, how does the max response read?
The max response was -0.833%.

With Cc1nn(C(C)(C)C)c(OC(=O)CC(C)C)c1S(=O)(=O)c1ccccc1 as the compound, how does the max response read?
The max response was 9.13%.

With CCOC(=O)c1c(NC(=O)C2CC=CCC2C(=O)O)sc(C)c1CC (configuration not stated) as the compound, how does the max response read?
Its max response is -3.33%.

For NC(=O)C1CCN(C(=O)COc2ccc3c4c(c(=O)oc3c2)CCC4)CC1, which max response is on record?
Its max response is -1.44%.

With CNC(=O)c1ccc(NC(=O)c2cccc(C(F)(F)F)c2)cc1 as the compound, how does the max response read?
The max response was 8.58%.

Which max response does the source give for O=C(O)CSCc1nc2ccccc2s1 here?
The max response was 27.6% (active).

For Cc1cc(=O)n2[nH]c(-c3sccc3-n3c(C)ccc3C)cc2n1, which max response is on record?
The max response was 5.31%.

With CCOC(=O)N1CCC(N2Cc3cccc(C(=O)Nc4c(C)cccc4CC)c3C2=O)CC1 as the compound, how does the max response read?
The max response was -3.86%.

For O=C(NCc1ccc(Cl)c(Cl)c1)c1cccnc1, which max response is on record?
Its max response is -2.41%.

Which max response does the source give for CCC(=O)c1ccc(N2CCN(C(=O)c3cc([N+](=O)[O-])ccc3F)CC2)c(F)c1 here?
The max response was -0.539%.

With Cc1c(CCO)c(=O)[nH]n1C(=O)c1c(F)cccc1F as the compound, how does the max response read?
The max response was 17%.

Which max response does the source give for COc1ccc(-c2n[nH]c3c2CN(C(=O)c2ccc(F)cc2)CC3)cc1 here?
Its max response is 9.17%.

With Cn1c(CCC(=O)OCC(=O)NCc2ccccc2Cl)nc(=O)c2ccccc21 as the compound, how does the max response read?
Its max response is -1.91%.

With Cc1ccc(C2NC(C(=O)O)CS2)cc1 (configuration not stated) as the compound, how does the max response read?
The max response was 1.34%.

For COC(=O)c1c(C)[nH]c(C)c1-c1ccc([N+](=O)[O-])cc1, which max response is on record?
The max response was -6.3%.

With N=c1oc2ccccc2cc1C(=O)NCc1ccccc1 as the compound, how does the max response read?
Its max response is 41.3% (active).

With O=C(NNS(=O)(=O)c1ccc(F)cc1)c1ccc([N+](=O)[O-])cc1Cl as the compound, how does the max response read?
The max response was -3.45%.

With CC(=O)c1cccc(NC(=S)N2CCCC2)c1 as the compound, how does the max response read?
The max response was 0.199%.

With CC(c1ccccn1)N(C)C(=O)c1ccc2nc(Cc3cccc(Cl)c3)oc2c1 (configuration not stated) as the compound, how does the max response read?
The max response was 52.7% (active).

With O=C(C/C(=N\NC(=O)c1ccccc1Br)C(F)(F)F)c1cccs1 as the compound, how does the max response read?
Its max response is -1.94%.

With CC(=O)Nc1ccc(C(=O)OCC(=O)Nc2ccc([N+](=O)[O-])cc2C(F)(F)F)cc1 as the compound, how does the max response read?
The max response was -3.83%.

Which max response does the source give for CCN(CC)c1ccc2cc(C(N)=O)/c(=N\NC(=O)c3ccncc3)oc2c1 here?
The max response was 5.35%.

Which max response does the source give for CC(C)/C=N/NC(=O)c1cc(Br)ccc1O here?
The max response was 9.21%.

For Cc1ccc2nc(C)cc(N/N=C/c3ccc(F)cc3)c2c1, which max response is on record?
The max response was -2.09%.

For CN(C)Cc1c(C#N)c2ccccc2n1C, which max response is on record?
Its max response is -3.13%.

For CCOc1ccccc1C1CC(c2cccc(NS(C)(=O)=O)c2)=NN1C(=O)c1ccccc1 (configuration not stated), which max response is on record?
Its max response is -1.46%.

For O=C(O)CCCN1C(=O)c2ccccc2Sc2ncccc21, which max response is on record?
The max response was -1.01%.

Which max response does the source give for CCC(O)C1CCN(Cc2cn(-c3ccc(OC)cc3)nc2-c2cccc(F)c2)CC1 (configuration not stated) here?
The max response was 10.6% (active).

For O=C(NNC(=O)c1cc2c(s1)CCCC2)c1ccccc1, which max response is on record?
Its max response is 60.8% (active).

Which max response does the source give for c1ccc2c(c1)C(=NC1CCCCC1)NC2=NC1CCCCC1 here?
Its max response is -4.35%.

For O=C(Nc1nnc(SCc2ccc(Cl)cc2Cl)s1)C1COc2ccccc2O1 (configuration not stated), which max response is on record?
Its max response is -3.01%.

With O=C(COc1ccc(Cl)cc1)Nc1ccc2c(c1)OCO2 as the compound, how does the max response read?
The max response was 15.8% (active).

With COc1ccc(NC(=O)C2CCCN(S(=O)(=O)c3cccc4cccnc34)C2)cc1 (configuration not stated) as the compound, how does the max response read?
Its max response is -0.912%.

With Cc1ccc(NC(=O)CN2CCC3(O)CCCCC3C2c2ccc3c(c2)OCO3)c(C)c1 (configuration not stated) as the compound, how does the max response read?
Its max response is -2.23%.

Which max response does the source give for CCOC(=O)C(=CNNc1ccsc1C(=O)OC)C(=O)OCC here?
The max response was 12.1%.

With Cc1ccc(CNC(=O)[C@@H](NC(=O)Cc2ccccc2)C(C)C)cc1 as the compound, how does the max response read?
The max response was 3.51%.

For CC(C)(C)C(=O)Nc1ccc(C(=O)N/N=C/c2ccccc2OC(=O)c2ccc(Cl)cc2Cl)cc1, which max response is on record?
Its max response is 3.79%.

With COc1ccc(N2CCN(CCNC(=O)Nc3cc(Cl)ccc3Cl)CC2)cc1 as the compound, how does the max response read?
Its max response is -4.73%.

Which max response does the source give for CC(=O)N1CCOc2ccc(S(=O)(=O)N3CCC(C(=O)Nc4ccccc4F)CC3)cc21 here?
Its max response is -0.955%.

For c1ccc(CSc2nnc(-c3ccco3)c(-c3ccco3)n2)cc1, which max response is on record?
The max response was 5.66%.

Which max response does the source give for COc1ccc(Cc2nnc(N/N=C/c3ccccc3O)[nH]c2=O)cc1OC here?
Its max response is -1.41%.

With COc1ccc(C(=O)N/N=c2\oc3ccccc3cc2C(N)=O)cc1 as the compound, how does the max response read?
The max response was 45%.

For Cc1ccc(C(=O)O/N=C(\N)c2ccccn2)cc1Cl, which max response is on record?
The max response was 13.6%.

With C#CC(C)(C)NC(=O)c1cnc(-c2ccccc2)nc1-c1ccccc1 as the compound, how does the max response read?
The max response was 1.23%.

For c1ccc2sc(C3CCCNC3)nc2c1 (configuration not stated), which max response is on record?
The max response was 30.8% (active).

Which max response does the source give for COc1ccc2oc(C(=O)NCC(Cc3ccccc3)N(C)C)c(C)c2c1 (configuration not stated) here?
Its max response is 12% (active).

Which max response does the source give for CCc1ccc(N(CC(=O)NCc2cccnc2)S(=O)(=O)c2ccccc2)cc1 here?
The max response was 9.39%.

With O=C(NCCCN1CCOCC1)c1ccc(N2CCCC2)c([N+](=O)[O-])c1 as the compound, how does the max response read?
Its max response is 1.3%.

For CCN1CCN(c2ccc(S(=O)(=O)N3CCCCC3)cc2NC(=O)Cc2c(Cl)cccc2Cl)CC1, which max response is on record?
Its max response is 44.2% (active).

Which max response does the source give for O=c1c(-c2cccc(Cl)c2)c[nH]n1-c1ccccc1 here?
The max response was 69.9% (active).

With COc1ccc(C(=O)NC(C)Cn2nc(C)cc2C)cc1OC1CCN(C(C)=O)CC1 (configuration not stated) as the compound, how does the max response read?
Its max response is -1.29%.

With CCCNC(=O)c1c(Cl)cnn1-c1ccc(C)cc1 as the compound, how does the max response read?
The max response was 39.1% (active).

With O=C(NCCOCc1ccc(Cl)cc1)c1ncn[nH]1 as the compound, how does the max response read?
The max response was -5.7%.

For O=C(O)c1ccccc1-c1ccccc1C(=O)NCCc1ccccc1, which max response is on record?
The max response was 0.507%.

With Cc1ccc(C)c(N2CCN(C(=O)CCc3nc4ccccc4[nH]3)CC2)c1 as the compound, how does the max response read?
The max response was -4.18%.

For Cn1c(NC(=O)c2ccccc2)nc2ccccc21, which max response is on record?
The max response was 25.8% (active).

Which max response does the source give for C=Cn1cc[n+](CC(=O)c2ccc(OC)c(OC)c2)c1 here?
The max response was -1.55%.

Which max response does the source give for Cc1cnc(NC(=O)Cn2cnc3c2c(=O)n(C)c(=O)n3C)s1 here?
Its max response is -4.16%.

Which max response does the source give for CC(C)(C)n1nnnc1C(c1ccccc1F)N1CCN(C(=O)c2ccco2)CC1 (configuration not stated) here?
Its max response is -1.72%.

For O=C(NC(=S)Nc1ccc(S(=O)(=O)Nc2ncccn2)cc1)c1cccc(Br)c1, which max response is on record?
The max response was 5.33%.

With Cc1cc(NC(=O)c2ccc(F)cc2)ccc1NC(=O)c1ccco1 as the compound, how does the max response read?
The max response was 9.36%.

Which max response does the source give for NS(=O)(=O)c1cccnc1Nc1cccc(Cl)c1 here?
The max response was 5.31%.

For COc1ccc(C(=O)Nc2ccc(S(=O)(=O)Nc3onc(C)c3C)cc2)cc1OC, which max response is on record?
Its max response is -2.06%.

With CS(=O)(=O)N1CCc2nc(-c3ccccc3)sc2C1 as the compound, how does the max response read?
Its max response is 47.1% (active).

Which max response does the source give for c1ccc(CSCCc2ccncc2)cc1 here?
Its max response is 7.75%.
